For orientation: viability means a read-out of living cells in per cent, often relative to untreated cells.

Structures are written as SMILES. Records with an inconclusive call do not appear. Activity calls are given as the source filed them. Calls follow the shape of the dose curve; as a rule, active = well fitted cell-killing curve with a large enough effect; inconclusive = small, poorly fitted or top-dose-only effect, or effect the other way; inactive = no such curve, though single readings can be large or run the other way.

40 compounds from PubChem BioAssay (NCATS) can be followed below.
Potency is read from the fitted curve at half-maximal effect.

A short description of the test: Quantitative High-Throughput drug screen in 47 multiple myeloma cell lines against the NCATS MIPE library collection: XG1_PLB cell viability assay (AID 1919866). Also: nearly all actives have a fitted effect of over 35% in size. Particulars: CellTiter-Glo ATP, 48 h; series mostly up to 45.8 µM; viability: at the top concentration. An excerpt: PI: Beverly A. Mock Ph.D.
Laboratory of Cancer Biology and Genetics,
Center for Cancer Research, National Cancer Institute,
National Institute of Health, Bethesda, Maryland
Drug resistance and disease progression are common in multiple myeloma (MM) patients, underscoring the need for new therapeutic combinations. […] We hypothesized that effective combinations would reduce MYC expression and enhance p16 activity. […] These preclinical data identify potentially useful drug combinations for evaluation in drug-resistant MM and reveal potential mechanisms of combined drug sensitivity.
Described herein is the primary MIPE qHTS used to cherrypick compounds. Validated compounds were then further tested for potential synergistic activiy.
[1] Peat TJ, Gaikwad SM, Dubois W, Gyabaah-Kessie N, Zhang S, Gorjifard S, Phyo Z, Andres M, Hughitt VK, Simpson RM, Miller MA, Girvin AT, Taylor A, Williams D, D'Antonio N, Zhang Y, Rajagopalan A, Flietner E, Wilson K, Zhang X, Shinn P, Klumpp-Thomas C, McKnight C, Itkin Z, Chen L, Kazandijian D, Zhang J, Michalowski AM, Simmons JK, Keats J, Thomas CJ, Mock BA. Drug combinations identified by high-throughput screening promote cell cycle transition and upregulate Smad pathways in myeloma. Cancer Lett. 2023 Aug 1;568:216284. doi: 10.1016/j.canlet.2023.216284. Epub 2023 Jun 24. PMID: 37356470; PMCID: PMC10408729.
SEQUENCE No. (e.g., 1, 2, 3, etc.); […] (e.g., Cells, Incubation, Reagent, etc.); VALUE and DESCRIPTION.
1; Cells; 5 uL; white, solid bottom 1536-well Greiner assay plate.
2; Compounds; 23 nL; Kalypsis pin tool (Wako USA) equipped with a 1536-well pin head to transfer to the assay plates.
3; Incubation; 48 hours; 37C incubation.
4; Reagent;5uL; CellTiter Glo (Promega).
5; Detector; 425V; Luminescence; Viewlux PerkinElmer.
NOTES (numbers refer to Sequence numbers above)
1. The cell-based screening methods employed in this study were like those previously published. Briefly, the corresponding myeloma cell lines were screened in 1,536-well plates with 500 cells, 5-uL per well for inhibition of cell viability (assessed by measuring ATP levels with CellTiterGlo).
2. NCATS MIPE 4.0 library of approved and investigational drugs were added using the Kalypsis pin tool. Wells treated with DMSO only for 100% viability and media only for 0% viability were used as controls.
3. The assay plates were covered and incubated for 48 hours in a 37C, 5% CO2 incubator with controlled humidity.
4. After 48 hours, CellTilter-GloTM luminescent substrate mix (Promega) reagent was added to the assay plate and plates we incubated for 5 min at room temperature.
5. Signal was measured as median relative luminescence units on a ViewLux (PerkinElmer) multiplate reader.
[1] Heske CM, Davis MI, Baumgart JT, Wilson K, Gormally MV, Chen L, Zhang X, Ceribelli M, Duveau DY, Guha R, Ferrer M, Arnaldez FI, Ji J, Tran HL, Zhang Y, Mendoza A, Helman LJ, Thomas CJ. Matrix Screen Identifies Synergistic Combination of PARP Inhibitors and Nicotinamide Phosphoribosyltransferase (NAMPT) Inhibitors in Ewing Sarcoma. Clin Cancer Res. 2017 Dec 1;23(23):7301-7311. doi: 10.1158/1078-0432.CCR-17-1121. Epub 2017 Sep 12. PMID: 28899971; PMCID: PMC6636827.
(ATP-based viability assays read luminescence as a measure of living cells.)
Consider `C[C@@H]1[C@H](O)[C@@H](C)C=CC=CC=CC=CC=CC=CC=C[C@H](O[C@@H]2O[C@H](C)[C@H](O)[C@H](N)[C@@H]2O)C[C@@H]2O[C@](O)(C[C@@H](O)C[C@@H](O)[C@H](O)CC[C@@H](O)C[C@@H](O)CC(=O)O[C@H]1C)C[C@H](O)[C@@H]2C(=O)O`, for which the Potency was 2.96 µM (active).
The same measure, in the same setting: the figure for `CC[C@H](C=C[C@@H](C)[C@H]1CC[C@H]2[C@@H]3CC=C4C[C@@H](O)CC[C@]4(C)[C@@H]3CC[C@]12C)C(C)C` is 1.02 µM (active).
As to `Cc1cc2c(cc1C1(c3ccc(C(=O)O)cn3)CC1)C(C)(C)CCC2(C)C`, the “viability” value was 119% (inactive).
Consider `CC(C)CN(C[C@H](O)[C@H](Cc1ccccc1)NC(=O)O[C@H]1CCOC1)S(=O)(=O)c1ccc(N)cc1`, for which the Potency was 20.9 µM (active).
Consider `CCCCC(C=O)NC(=O)C(CC(C)C)NC(=O)OCc1ccccc1` (stereo not given), for which the “viability” value is 119% (inactive).
Same read-out and setting: the figure for `CCNC(=O)[C@H]1O[C@@H](n2cnc3c(N)nc(NCCc4ccc(CCC(=O)O)cc4)nc32)[C@H](O)[C@H]1O` is 102% (inactive).
For the compound `CCOc1ccccc1N=Nc1c(C)[nH]n(-c2nc(-c3ccccc3)cs2)c1=O`, the Potency is 1.05 µM (active).
On to `C[C@]12CC[C@@H]3c4ccc(O)cc4CC[C@H]3[C@H]1[C@@H](O)[C@@H](O)[C@H]2O`, for which the Potency was 14.8 µM (active).
The same measure, in the same setting: the figure for `O=C(C=Cc1ccc(O)cc1)c1ccc(O)cc1O` is 16.6 µM (active); for `Nc1[nH]nc2nnc(-c3c(-c4ccccc4)nn4ccccc34)cc12` it is 6.62 µM (active).
As for `Cc1c(-c2cccc3c(CCCOc4cccc5ccccc45)c(C(=O)O)n(Cc4cccnc4)c23)c(COc2ccc(N3CCN([S+](=O)([O-])N(C)C)CC3)cc2)nn1C`, the “viability” value was 100% (inactive).
For the compound `CC(C)CNc1ccnc(NCc2csc(-c3ccccc3)n2)n1`, the Potency was 16.6 µM (active).
Regarding `O=c1[nH]c(=O)n([C@H]2C[C@@H](O)[C@@H](CO)O2)cc1I`, the “viability” value is 105% (inactive).
`NCc1c[nH]c(=S)n1[C@H]1CCc2c(F)cc(F)cc2C1`: the Potency is 9.35 µM (active).
On the same count and under the same terms, the figure for `CC(=O)Nc1cccc(-n2c(=O)n(C3CC3)c(=O)c3c(Nc4ccc(I)cc4F)n(C)c(=O)c(C)c32)c1` is 0.0418 µM (active); for `O=C(CC12CC3CC(CC(C3)C1)C2)Nc1cccc2nc(NCCNCCO)ccc12` it is 2.96 µM (active).
For `CC[C@H](C)C(=O)O[C@H]1C[C@H](O)C=C2C=C[C@H](C)[C@H](CC[C@@H](O)C[C@@H](O)CC(=O)O)[C@H]21`, the “viability” value was 121% (inactive).
Consider `CCC(=C(CC)c1ccc(O)cc1)c1ccc(O)cc1`, for which the Potency is 14.8 µM (active).
Take `COc1cccc(OC)c1-c1cc(C(=O)NC2(C(=O)O)C3CC4CC(C3)CC2C4)nn1-c1ccnc2cc(Cl)ccc12` (stereo not given): the “viability” value is 128% (inactive).
Regarding `N#CC(c1ccnc(NCCc2cccnc2)n1)c1nc2ccccc2s1` (stereo not given), the Potency was 10.5 µM (active).
Regarding `C[C@H]1[C@H](O)O[C@@H]2O[C@@]3(C)CC[C@@H]4[C@H](C)CC[C@@H]1[C@@]24OO3`, the Potency is 3.72 µM (active).
For `O=C(O)CCC=CCC[C@@H]1[C@H](N2CCCCC2)[C@@H](O)C[C@@H]1OCc1ccc(-c2ccccc2)cc1`, the “viability” value is 119% (inactive).
Still for that read-out and setting: for `O=C1CCCC(=O)C1C(=O)c1ccc(C(F)(F)F)cc1[N+](=O)[O-]` the value was 93.3% (inactive).
For the compound `CNC(=O)c1cc(Oc2ccc(NC(=O)Nc3ccc(Cl)c(C(F)(F)F)c3)c(F)c2)ccn1`, the Potency was 2.64 µM (active).
The same measure, in the same setting: for `Fc1ccc(CNc2ncnc3ccc(F)cc23)cc1` the value was 4.69 µM (active); for `N=C1SC(=Cc2ccc(-c3ccc4c(c3)C(=O)NC4=O)o2)C(=O)N1c1ccc(Br)cc1`, 2.35 µM (active); for `C[C@@H](NC(=O)c1ncnc(N)c1Cl)c1ncc(C(=O)Nc2cc(C(F)(F)F)c(Cl)cn2)s1`, 10.5 µM (active).
Still for that read-out and setting: for `C#C[C@]1(O)CC[C@H]2[C@H]3CCc4cc(OC)ccc4[C@H]3CC[C@@]21C` the value was 14.8 µM (active).
Still for that read-out and setting: for `O=C(Nc1ncc(SCCN2CCCC2)s1)[C@]1(c2ccc(S(=O)(=O)C3CC3)cc2)C[C@@H]1C1CCCCC1` the value was 8.33 µM (active).
On to `C=CC(=O)Nc1cccc(Sc2nc(Nc3ccc(N4CCN(C)CC4)cc3)ncc2Cl)c1`, for which the Potency was 1.05 µM (active).
The same measure, in the same setting: for `CC(C)n1c(C=C[C@H](O)C[C@H](O)CC(=O)O)c(-c2ccc(F)cc2)c2ccccc21` the value was 4.69 µM (active); for `c1cc(OCCN2CCCCC2)cc(-c2n[nH]c3ccc(-c4ncn[nH]4)cc23)c1`, 8.33 µM (active).
In the case of `Cc1ccc(S(=O)(=O)OCC(=O)Nc2ccc(C(=O)O)c(O)c2)cc1`, the Potency was 7.43 µM (active).
On the same count and under the same terms, for `CCOC(=O)N1CCN([N+]([O-])=NOc2cc(ON=[N+]([O-])N3CCN(C(=O)OCC)CC3)c([N+](=O)[O-])cc2[N+](=O)[O-])CC1` the value was 4.18 µM (active).
For `Cc1ccc(C2=Nc3ccc(Cl)cc3OC2)cc1`, the “viability” value is 123% (inactive).
Consider `CCC(=O)NCC[C@@H]1CCc2ccc3c(c21)CCO3`, for which the “viability” value is 105% (inactive).
On to `C=CC[N+]1([C@H]2C[C@H]3[C@@H]4CC[C@H]5C[C@H](O)[C@@H](N6CCOCC6)C[C@]5(C)[C@@H]4CC[C@]3(C)[C@H]2OC(C)=O)CCCC1`, for which the “viability” value was 136% (inactive).
For `NC(N)=Nc1nc(CSCCC(N)=NS(N)(=O)=O)cs1`, the Potency was 14.8 µM (active).
Regarding `Cc1cccc(Nc2nc(N[C@@H]3CCCC[C@H]3N)ncc2C(N)=O)c1`, the Potency is 9.35 µM (active).
On the same count and under the same terms, for `CNC1[C@H](O)C(O[C@@H]2C(O)C(O[C@H]3O[C@H]([C@@H](C)NC)CC[C@H]3N)[C@@H](N)C[C@H]2N)OC[C@]1(C)O` (stereo not given in full) the value was 18.7 µM (active).
